# Reference: the supplement of paper PMC9135407
# Where “and” joins values, the source holds several entries; their conditions need not be identical. Identical values can stand only once. Counter-ions that a name gives are not always drawn. In all, about 5,800 compounds went through this assay and about 620 (11%) showed activity. Shown is part of a subset that was picked to be rich in actives. Unmarked numbers belong to inactive results.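 The calls were made as follows: active = score above a cut-off or among the top three wells of a plate; in these data no inactive exceeds 0.85.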
# Test system: primary human hepatic stellate cells (donor 1)
# Experiment: scaled lipid accumulation score (0 = DMSO-like, 1 = nortriptyline-like); higher = stronger HSC inactivation (lipid re-accumulation), active = hit call of the paper
# Details: 48 h
# Experimental: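 Primary lipid accumulation screen in primary human hepatic stellate cell myofibroblasts (donor 1, passage 8) in 384-well plates. 100 nL of library compound was pin-transferred into 30 µL medium in duplicate, and cells were treated for 48 h. The 'Scaled' score combines distance from plate baseline, toxicity and reproducibility penalties, and is normalised to nortriptyline (positive) and DMSO (negative) controls on each plate. A hit is defined as scaled >0.85 or among the top 3 wells per plate.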
# [1] = library stock concentration: 10 mM
# [2] = library stock concentration: 1 mM
# [3] = library stock concentration: 3.33 mM
# [4] = library stock concentration: 6.4 mM
# [5] = library stock concentration: 2 mM
# [6] = library stock concentration: 80 uM
# [7] = library stock concentration: 400 uM
smiles,measurement,setting,value
Cc1cc2c(cc1Cl)N(C(=O)Nc1ccc(Oc3cccnc3C)nc1)CC2,scaled lipid accumulation score,[1],0.832
Cc1cc2c(cc1Cl)N(C(=O)Nc1ccnc3ccccc13)CC2,scaled lipid accumulation score,[1],1.08 (active)
Cn1ccc2cc3c(cc21)CCN3C(=O)Nc1cccnc1,scaled lipid accumulation score,[1],≤ 0 and ≤ -0.006
CC(=Nc1ccccc1N)c1c(C)cc(=O)n(O)c1O,scaled lipid accumulation score,[1],≤ 0
CCCCCCCCCCCCCCCCOC[C@H](COP(=O)([O-])OCC[N+](C)(C)C)OC(=O)CCC [Butanoyl PAF],scaled lipid accumulation score,[2],≤ 0
CO[C@H]1C[C@@H]2CC[C@@H](C)[C@@](O)(O2)C(=O)C(=O)N2CCCC[C@H]2C(=O)O[C@H]([C@H](C)C[C@@H]2CC[C@H](n3cnnn3)[C@H](OC)C2)CC(=O)[C@H](C)/C=C(\C)[C@@H](O)[C@@H](OC)C(=O)[C@H](C)C[C@H](C)/C=C/C=C/C=C/1C [Zotarolimus(ABT-578)],scaled lipid accumulation score,[3],0.109
same,scaled lipid accumulation score,[1],≤ 0
OC[C@H]1NC[C@@H](O)[C@@H](O)[C@@H]1O [1-Deoxymannojirimycin hydrochloride],scaled lipid accumulation score,[1],≤ -0.006
same,scaled lipid accumulation score,library stock concentration: 25.1 mM,≤ -0.012
"CCCCC(C)(C)[C@H](O)/C=C/[C@H]1C=CC(=O)[C@@H]1C/C=C\CCCC(=O)O [16,16-dimethyl Prostaglandin A2]",scaled lipid accumulation score,[2],≤ 0
C#C[C@]1(O)CC[C@H]2[C@@H]3CCC4=CC(=O)CC[C@@H]4[C@H]3CC[C@@]21CC,scaled lipid accumulation score,[1],0.195
C#C[C@]1(O)CC[C@H]2[C@@H]3CCC4=CC(=O)CC[C@@H]4[C@H]3CC[C@@]21CC [Norgestrel-(-)-D],scaled lipid accumulation score,,≤ 0
C#CC1(O)CC[C@H]2[C@@H]3CCC4=CC(=O)CC[C@@H]4[C@H]3CC[C@@]21CC (stereo not given in full) [Norgestrel],scaled lipid accumulation score,[2],0.037
same,scaled lipid accumulation score,[1],0.03
C#C[C@]1(O)CCC2C3CCC4=CC(=O)CC[C@@H]4C3CC[C@@]21CC (stereo not given in full) [Norgestrel],scaled lipid accumulation score,[4],1.05 (active)
C#C[C@]1(O)CC[C@H]2[C@@H]3CCC4=CC(=O)CC[C@@H]4[C@H]3CC[C@@]21CC [Levonorgestrel],scaled lipid accumulation score,[2],≤ 0
same,scaled lipid accumulation score,[3],≤ 0
same,scaled lipid accumulation score,[4],0.107
same,scaled lipid accumulation score,[1],0.727
Nc1nc2c(nc(O)n2[C@@H]2O[C@H](CO)[C@@H](O)[C@H]2O)c(=O)[nH]1 [8-hydroxy Guanosine],scaled lipid accumulation score,[2],≤ 0
CCCCC[C@H](O)/C=C/[C@@H]1[C@H]2C/C(=C\CCCC(=O)O)C[C@H]2C[C@H]1O [5-cis Carbaprostacyclin],scaled lipid accumulation score,[2],≤ 0
O=C1OC[C@H](Cc2cccc(O)c2)[C@H]1Cc1cccc(O)c1,scaled lipid accumulation score,[2],≤ 0
O=C(Nc1cccc(Nc2nccc(Nc3cccc(C(F)(F)F)c3)n2)c1)C1CC1 [Aurora Kinase Inhibitor III],scaled lipid accumulation score,[3],0.0325
CCN(CC)CCCCNc1ncc2cc(-c3cc(OC)cc(OC)c3)c(NC(=O)NC(C)(C)C)nc2n1 [listing 1 of 3 here],scaled lipid accumulation score,[5],1.12 (active)
same,scaled lipid accumulation score,[1],1.22 (active)
CCN(CC)CCCCNc1ncc2cc(-c3cc(OC)cc(OC)c3)c(NC(=O)NC(C)(C)C)nc2n1 [listing 2 of 3 here],scaled lipid accumulation score,[3],1.34 (active)
same,scaled lipid accumulation score,[1],1.01 (active)
CCN(CC)CCNC(=O)COc1ccc(OC)cc1 [Mefexamide hydrochloride],scaled lipid accumulation score,,≤ 0
CCN(CC)CCNC(=O)COc1ccc(OC)cc1 [Mefexamide],scaled lipid accumulation score,library stock concentration: 6.3 mM,0.018
same,scaled lipid accumulation score,[1],≤ 0
CCN(CC)CCCCNc1ncc2c(n1)N(C)C(=O)N(c1c(Cl)c(OC)cc(OC)c1Cl)C2,scaled lipid accumulation score,[6],≤ -0.008
same,scaled lipid accumulation score,[7],≤ -0.008
same,scaled lipid accumulation score,[5],≤ -0.001
same,scaled lipid accumulation score,[1],0.416
CCN(CC)CCCCNc1ncc2cc(-c3cc(OC)cc(OC)c3)c(NC(=O)NC(C)(C)C)nc2n1 [listing 3 of 3 here],scaled lipid accumulation score,[6],≤ 0
same,scaled lipid accumulation score,[7],≤ 0
COc1cc(OC)cc(-c2cc3cnc(N)nc3nc2NC(=O)NC(C)(C)C)c1,scaled lipid accumulation score,[1],≤ 0
CCCCCCCCCCCCCC=CC(O)C(CO)NC(=O)CCCCCCCCCCCCCCCCCCCCCCC (stereo not given) [Lignoceric Ceramide],scaled lipid accumulation score,[2],≤ 0
Nc1nc2ccc(Cl)cc2n2c(-c3ccccc3)nnc12,scaled lipid accumulation score,[1],0.049
CCCCC#Cc1nc(NC)c2ncn([C@@H]3O[C@H](CO)[C@@H](O)[C@H]3O)c2n1,scaled lipid accumulation score,[1],≤ 0 and ≤ -0.006
CC(C(C)N1CC(=O)NC(=O)C1)N1CC(=O)NC(=O)C1 (stereo not given),scaled lipid accumulation score,library stock concentration: 17.7 mM,≤ -0.012
C=N[C@@H](C(=O)N[C@@H]1C(=O)N2[C@@H]1SC(C)(C)[C@@H]2C(=O)O)c1ccccc1 [Metampicillin sodium salt],scaled lipid accumulation score,,≤ 0
CC(=O)Oc1c(C)cccc1C(=O)O,scaled lipid accumulation score,[1],≤ 0
CCCCC[C@@](C)(O)/C=C/[C@@H]1[C@@H](C/C=C\CCCC(=O)OC)[C@@H](O)C[C@H]1O [15(R)-15-methyl Prostaglandin F2.alpha. methyl ester],scaled lipid accumulation score,[2],≤ 0
Cn1cc(CNCC2CCN(c3ncc(C(=O)NO)cn3)CC2)c2ccccc21 [listing 1 of 2 here],scaled lipid accumulation score,[3],0.478
Cn1cc(CNCC2CCN(c3ncc(C(=O)NO)cn3)CC2)c2ccccc21 [listing 2 of 2 here],scaled lipid accumulation score,[1],0.985 (active)
CN1CCc2c(c3ccccc3n2Cc2ccc(C(=O)NO)cc2)C1 [Tubastatin A],scaled lipid accumulation score,[3],≤ 0
same,scaled lipid accumulation score,[1],≤ 0
CN1CCc2c(c3ccccc3n2Cc2ccc(C(=O)NO)cc2)C1 [Tubastatin A HCl],scaled lipid accumulation score,[3],≤ 0
same,scaled lipid accumulation score,[1],0.218
O=C(C[S+]([O-])Cc1ccco1)NC/C=C\COc1cc(CN2CCCCC2)ccn1 (stereo not given) [Lafutidine],scaled lipid accumulation score,[3],≤ 0
same,scaled lipid accumulation score,[1],≤ 0
C=CCc1ccccc1OCC(O)CNC(C)C (stereo not given) [Alprenolol hydrochloride],scaled lipid accumulation score,,0.634
same,scaled lipid accumulation score,[1],0.5
CC(COc1ccccc1Cc1ccccc1)N1CCCCC1.O=P(O)(O)O (stereo not given),scaled lipid accumulation score,[1],1.02 (active)
C=CCc1ccccc1OCC(O)CNC(C)C (stereo not given) [Alprenolol HCl],scaled lipid accumulation score,library stock concentration: 8 mM,0.203
N=C(CC(O)COc1ccccc1-c1ccccc1)N1CCCCC1 (stereo not given),scaled lipid accumulation score,[1],0.781
O=c1ncc(F)c[nH]1 [5-fluoro-2-pyrimidone],scaled lipid accumulation score,[1],≤ 0
CC1CCN=C(N)C1 (stereo not given) [2-Imino-4-methylpiperidine (acetate)],scaled lipid accumulation score,[2],0.011
N#C/C(=C\c1ccc(O)c(O)c1)C(=O)NCCCCc1ccccc1,scaled lipid accumulation score,[1],≤ 0
CCCCCOc1ccccc1C(O)CC#CCCCC(=O)OC (stereo not given),scaled lipid accumulation score,[2],0.022
CN1CCC[C@@H]1Cc1c[nH]c2ccc(CCS(=O)(=O)c3ccccc3)cc12 [Eletriptan HBr],scaled lipid accumulation score,[3],0.194
same,scaled lipid accumulation score,[1],0.202
Br.CN1CCC[C@@H]1Cc1c[nH]c2ccc(CCS(=O)(=O)c3ccccc3)cc12 [Eletriptan hydrobromide],scaled lipid accumulation score,[1],0.912 (active)
CNS(=O)(=O)CCc1ccc2[nH]cc(C3CCN(C)CC3)c2c1 [Naratriptan],scaled lipid accumulation score,[3],≤ 0
same,scaled lipid accumulation score,[1],≤ 0
CN1CCC[C@@H]1Cc1c[nH]c2ccc(CCS(=O)(=O)c3ccccc3)cc12 [Eletriptan hydrobromide],scaled lipid accumulation score,[1],0.624
CNS(=O)(=O)CCc1ccc2[nH]cc(C3CCN(C)CC3)c2c1 [Naratriptan hydrochloride],scaled lipid accumulation score,[1],0.019
COC(=O)N[C@H](C(=O)N1CCC[C@H]1c1ncc(-c2ccc(-c3ccc(-c4cnc([C@@H]5CCCN5C(=O)[C@@H](NC(=O)OC)C(C)C)[nH]4)cc3)cc2)[nH]1)C(C)C [listing 1 of 2 here],scaled lipid accumulation score,[3],0.322
COC(=O)N[C@H](C(=O)N1CCC[C@H]1c1ncc(-c2ccc(-c3ccc(-c4cnc([C@@H]5CCCN5C(=O)[C@@H](NC(=O)OC)C(C)C)[nH]4)cc3)cc2)[nH]1)C(C)C [listing 2 of 2 here],scaled lipid accumulation score,[1],1.04 (active)
CCCCC[C@H](O)/C=C/[C@@H]1C2C[C@H](CCCCC(=O)O)O[C@@H]2C[C@H]1O (stereo partly drawn) [6.beta.-Prostaglandin I1],scaled lipid accumulation score,[2],0.004
CC(N)(Cc1ccc(O)c(O)c1)C(=O)O (stereo not given),scaled lipid accumulation score,[1],≤ 0
CC(C)CN1CCC(CNCc2ccc(C#CC(C)(C)O)s2)CC1,scaled lipid accumulation score,[1],0.671 (active)
Cc1c(C)c2c(c(C)c1O)CCC(C)(CCCC(C)C(=O)O)O2 (stereo not given),scaled lipid accumulation score,[2],≤ 0
C[C@H]1C[C@H]2[C@@H]3CCC4=CC(=O)C=C[C@]4(C)[C@H]3C(=O)C[C@]2(C)[C@@]1(O)C(=O)CO [Meprednisone],scaled lipid accumulation score,[3],0.055
same,scaled lipid accumulation score,[1],≤ 0
Cc1ccc(F)c(NC(=O)Nc2ccc(-c3cccc4[nH]nc(N)c34)cc2)c1 [listing 1 of 2 here],scaled lipid accumulation score,[1],1.08 (active)
Cc1ccc(F)c(NC(=O)Nc2ccc(-c3cccc4[nH]nc(N)c34)cc2)c1 [Linifanib (ABT-869)],scaled lipid accumulation score,[3],≤ 0
same,scaled lipid accumulation score,[1],≤ 0
Cc1cc(NC(=O)Nc2ccc(N(C)C)cc2)c2cc(F)cc(F)c2n1,scaled lipid accumulation score,[3],0.007
same,scaled lipid accumulation score,[1],0.001 and ≤ -0.006
Cc1ccc(F)c(NC(=O)Nc2ccc(-c3cccc4[nH]nc(N)c34)cc2)c1 [listing 2 of 2 here],scaled lipid accumulation score,[6],0.001
same,scaled lipid accumulation score,[7],≤ -0.009 and ≤ -0.005
same,scaled lipid accumulation score,[5],0.233 and 0.419
same,scaled lipid accumulation score,[1],0.446
CCCCCCCCCCCCC(=O)NC1CCOC1=O [N-tridecanoyl-L-Homoserine lactone],scaled lipid accumulation score,[2],≤ 0
COc1cccc(C=NCCN=Cc2cccc(OC)c2[O-])c1[O-].[Cl-].[Mn+3],scaled lipid accumulation score,[3],≤ 0
same,scaled lipid accumulation score,[1],0.234
Cc1ccc(/C=N/NC(=O)c2ccccc2Oc2ccccc2)o1,scaled lipid accumulation score,[1],≤ -0.001
CN(C)C(=O)n1nnnc1Cc1ccc(-c2ccccc2)cc1,scaled lipid accumulation score,[1],0.554
